# Compound activity as filed in PubChem BioAssay.
# KB-V1 cytotox: kills drug-selected multidrug resistant KB-V1 cells; KB-V1 MDR cells viability, CellTiter-Glo, 72 h; actives 3.4% (n = 400,000); Potency, µM (titrated, usually from 46.1 µM), usual class: cytotoxic; AID 1347076; note: % is set by controls: 0 for no effect and ±100 for the full control effect; nearly all actives have a fitted effect of over 60% in size
#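 Compound-treated KB-V1 multidrug-resistant cells, 72 h, 37 degrees C; viability by CellTiter-Glo. Fitted qHTS curves give the values.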
# 12-LOX inh: inhibitors of human 12S-lipoxygenase ALOX12; P18054; purified 12hLO, xylenol orange hydroperoxide absorbance; Potency, µM (doses to about 108 µM), without a hit: at the top dose activity change, negative = inhibition, actives largely listed as inhibitors; actives 1.1% (n = 580,000); AID 1671190; note: % is set by controls: 0 for no effect and ±100 for the full control effect
# Target sequence (P18054 whole entry, looked up): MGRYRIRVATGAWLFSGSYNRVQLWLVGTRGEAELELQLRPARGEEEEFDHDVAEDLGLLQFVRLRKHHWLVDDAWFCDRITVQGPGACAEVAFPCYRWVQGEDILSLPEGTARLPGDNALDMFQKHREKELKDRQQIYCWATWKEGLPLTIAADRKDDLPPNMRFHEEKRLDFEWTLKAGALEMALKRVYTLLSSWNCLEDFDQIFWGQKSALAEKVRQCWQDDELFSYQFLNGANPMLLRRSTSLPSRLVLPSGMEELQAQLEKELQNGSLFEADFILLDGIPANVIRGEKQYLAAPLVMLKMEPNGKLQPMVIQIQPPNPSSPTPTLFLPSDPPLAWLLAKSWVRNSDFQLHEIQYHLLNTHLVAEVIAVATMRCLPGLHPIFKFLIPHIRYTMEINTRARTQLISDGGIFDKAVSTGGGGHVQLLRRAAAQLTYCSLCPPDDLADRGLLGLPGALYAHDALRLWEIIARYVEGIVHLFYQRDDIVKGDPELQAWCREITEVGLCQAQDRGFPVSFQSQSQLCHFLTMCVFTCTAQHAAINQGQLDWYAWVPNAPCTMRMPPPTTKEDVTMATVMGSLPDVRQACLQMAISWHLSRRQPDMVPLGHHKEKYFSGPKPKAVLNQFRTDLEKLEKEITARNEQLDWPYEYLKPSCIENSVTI
#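 Purified human 12hLO at 150 nM in 25 mM Hepes, 0.01% Triton X-100, pH 7.0, preincubated 15 min at room temperature with compound. Reaction started with 40 uM arachidonic acid, 30 min at room temperature. Hydroperoxide measured by Fe-xylenol orange, 573/405 nm absorbance ratio.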
# KB-3-1 cytotox: KB-3-1 parental cell cytotoxicity | KB-3-1 viability, CellTiter-Glo ATP luminescence, 72 h | Potency, µM (doses to about 46.1 µM), usual class: cytotoxic | actives 1.4% (n = 400,000); note: % is set by controls: 0 for no effect and ±100 for the full control effect; nearly all actives have a fitted effect of over 60% in size
#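 Luminescent ATP read-out (CellTiter-Glo) measures survival of drug-naive KB-3-1 cells after 72 h compound exposure at 37 °C. Titration series was screened from lowest to highest concentration, with DMSO vehicle plates as background controls.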
# SW480 rerep: inducers of DNA re-replication in SW480 colon cancer cells; SW480 DNA re-replication, Hoechst DNA content imaging, 48 h; AID 624297; actives 1.8% (n = 340,000); Potency, µM (doses to about 46.1 µM), for the others: at the highest dose re-replication activation, most hits filed as activators; note: % of control where 0% means no effect; nearly all actives have a fitted effect of over 55% in size
#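 Quantitative HTS format with DMSO vehicle controls; 48 hr drug incubation at 37 C, then 40 min Hoechst staining and scanning imager measurement at 405 nm excitation.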
# MCF10A rerep: DNA re-replication induction in MCF 10a cells; MCF 10A DNA re-replication, Hoechst nuclear intensity, 48 h; Potency, µM (series often up to 46.1 µM), for inactives: at the top dose activity, positive = re-replication, most hits filed as activators; actives 2.9% (n = 350,000); AID 624296; note: % of control where 0% means no effect; nearly all actives have a fitted effect of over 50% in size
# PINK1 expr mod: modulators of PINK1 expression. PINK1 immunofluorescence, high-content cytometry, 24 h. Potency, µM (doses to about 76.6 µM), inactives show at the highest dose activation (PINK1 increase), actives largely listed as activators. actives 0.2% (n = 410,000); active = well fitted activation curve with a large enough effect; inconclusive = small, poorly fitted or top-dose-only effect; cell line not stated here; note: % of control where 0% means no effect; nearly all actives have a fitted effect of over 65% in size
#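 A stable cell line was treated with compounds at 5 concentrations for 24 hours, with CCCP as control. PINK1 levels and mitochondrial localization were measured by immunofluorescence with mitochondrial, cell and nuclear markers after fixation, read by laser-scanning cytometry.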
# * hit, by the source's call; i = inactive; ? = inconclusive; . = not tested or not shown; ! = not active in a repeat; [ ] = dose if it differs, or a comment. Hits are enriched below; roughly 5.8% of the tested compounds scored in any of these assays. Unless noted, calls come from the whole dose curve; as a rule, active = well fitted curve in the direction sought with a large enough effect; inconclusive = small, poorly fitted or top-dose-only effect, or another doubt; inactive = no such curve, though single readings can be large; an effect the other way counts as inactive or inconclusive. Potency is the fitted concentration of half-maximal effect.
SMILES,KB-V1 cytotox,12-LOX inh,KB-3-1 cytotox,SW480 rerep,MCF10A rerep,PINK1 expr mod
CCCCn1c(SCc2cccc([N+](=O)[O-])c2)nc2ccsc2c1=O,2.3µM*,2%,i,-8%,16µM*,0%
CCCCN(C)CCNC(=O)c1cc2c(=O)n(C)c3ccccc3c2n1C,.,-5%,.,.,.,0%
COc1ccc(C(CNC(=O)c2cc3c(s2)CCC(C)C3)N2CCCC2)cc1 (stereo unspecified),i,0%,21µM*,?,?,3%
COCCn1c(SCC(=O)Nc2ccc3[nH]c(=O)[nH]c3c2)nc2ccccc2c1=O,i,-1%,i,-7%,1%,-1%
COc1cc(CN(C2CCCCC2C)S(=O)(=O)c2ccc(S(=O)(=O)NC3CC3)cc2)cc(OC)c1OC (stereo unspecified),i,-2%,?,2%,10%,1%
CC(=O)N1N=C(c2cccc(NS(C)(=O)=O)c2)CC1c1ccc2nccnc2c1 (stereo unspecified),.,26%,.,.,.,.
CCCCCCCOc1ccc(C(=O)c2ccccc2)cc1,.,43%,.,.,.,.
N#CCCCOC(=O)c1cc(-c2cccs2)nc2ccccc12,.,-1%,.,.,.,.
CCOC(=O)N1CCN(C(=O)c2cccc(S(=O)(=O)Nc3ccccc3Cl)c2)CC1,18µM*,13%,i,-4%,0%,5%
COc1ccc(CC(=O)Nc2cccc(-c3nnc(-c4cccc(C)c4)o3)c2)cc1OC,?,?,i,-3%[9.22 µM],?,1%
CCc1nc(N2CCN(Cc3ccc4c(c3)OCO4)CC2)c2oc3ccccc3c2n1,10µM*,-14%,20µM*,?,9.2µM*,.
Cc1ccc(-n2nc3ccc(NC(=O)C(C)C)cc3n2)cc1,i,-14%,?,9%,4%,-2%
COc1ccccc1CNC(=O)COC(=O)Cn1cnc2ccccc21,i,-1%,i,?,0.82µM*,2%
Cc1ccccc1OCC(=O)Nc1ccc(C)c(S(=O)(=O)N2CCCCCC2)c1,12µM*,?,i,-5%,16%,0%
CCCCCCN(C(=O)CCl)c1ccccc1,i,?,i,9.2µM*,?,-2%
O=C(/C=C/c1ccsc1)c1ccc(O)cc1,.,50µM*,.,.,.,.
Cc1nc(NC2CC2)sc1C(=O)NCCc1ccccc1,.,20%,.,.,.,.
CC(C)(C)c1ccc(C(=O)C2CC2)cc1,i,8%,i,.,.,3%
N#Cc1ccc(N2CCC(C(=O)NCCc3cccs3)CC2)nc1,.,11%,.,.,.,.
O=C(N[C@@H]1CN(Cc2ccc(F)cc2F)C[C@H]1CO)c1ccccc1,.,28µM*,.,.,.,.
N#C/C(=C\c1ccc([N+](=O)[O-])o1)c1nc2ccccc2[nH]1,i,-9%,13µM*,?,3.7µM*,2%
O=C(Cc1cn(Cc2cccc(Cl)c2)c2ccccc12)N1CCCCCC1,4.6µM*,-29%,?,-65%,?,8%
COC(=O)[C@@]12C[C@@H](CC(=O)NCc3ccccc3)C(=O)N(Cc3ccc4c(c3)OCO4)C1=CCC(C)(C)C2,21µM*,-4%,?,.,.,.
O=C(c1ccoc1)N1CCC2(CC1)NC(=O)N(c1ccccc1Cl)N2,.,1.3µM*,.,.,.,.
CC(C)/C=N/NC(=O)COc1ccc(C#N)cc1,.,2%,.,.,.,.
SMILES,KB-V1 cytotox,12-LOX inh,KB-3-1 cytotox,SW480 rerep,MCF10A rerep,PINK1 expr mod
O=[N+]([O-])c1cc(S(=O)(=O)Nc2ccc(Cl)cc2)ccc1N/N=C/c1ccccc1,.,13%,.,.,.,.
CCc1ccc2oc(-c3ccc(N)cc3O)nc2c1,.,8%,.,.,.,.
COc1cc(CN2CCc3nc(N4CCN(c5ncccn5)CC4)ncc3C2)cc(OC)c1OC,6.5µM*,?,?,.,.,1%
Cc1cc(S(=O)(=O)Nc2ccc3ccccc3c2)c(C)s1,3.3µM*,-17%,?,?,6.5µM*,16%[38.3 µM]
CC(C)(c1ccccc1)c1ccc(OCCCNCCO)cc1,?,-61%,?,-14%,?,4%
CCC(CC)C(=O)Nc1cccc(C(=O)c2ccccc2)c1,9.2µM*,-3%,i,1%,2%,4%[38.3 µM]
COc1ccc(CCN(C)C(=O)C2CCCN(C3CCN(Cc4ccccc4)CC3)C2)cc1OC (stereo unspecified),i,0.32µM*!,i,-1%,23%,0%
COc1ccc(/C=N/NC(=O)c2ccn[nH]2)cc1COc1ccc([N+](=O)[O-])c(C)c1,i,77%,i,?,2%,2%
Cc1nn(C)c2ncc(C(N)=O)c(Oc3cccnc3)c12,i,61%,i,-1%,1%,0%
CC1=C(NC(=O)c2ccc(Cl)cc2)C(c2c[nH]c3ccccc23)n2ncnc2N1 (stereo unspecified),.,5%,.,.,.,.
NC(=O)c1ccc(COC(=O)c2ccccc2-c2ccccc2)cc1,.,-32%,.,.,.,.
CN(C)/C=N/c1c(C#N)cnn1-c1ccccc1,i,18%,i,-7%,?,.
N=c1c(-c2nc3ccccc3[nH]2)cc(C(=O)c2ccco2)nn1-c1ccccc1,i,-7%,i,7.3µM*,2%,3%
CCC(CC)CN1CCC(CN2C(=O)C(=O)NC[C@@H]2CC(C)C)CC1,i,-8%,i,.,.,5%
CC(C)Oc1nnc(SCC(=O)NCc2ccccc2)s1,.,0%,.,.,.,.
C=CCN=C1CCCc2c1[nH]c1ccc(C)cc21,3.3µM*,?,6.5µM*,0%,-10%,0%
CC(C)c1ccc(/C=N/Nc2cc(N3CCOCC3)nc(N3CCOCC3)n2)cc1,?,9%,i,?,21%,5%
O=C(CCN1CCC(c2ccccc2)C1)c1ccco1 (stereo unspecified),.,-23%,.,.,.,.
O=S(=O)(Nc1nc2ccccc2nc1Nc1ccc(Br)cc1)c1cccs1,.,-66%,.,.,.,.
COc1ccc(-c2ocnc2C(=O)Nc2ccc(Cl)cc2)cc1OC,.,1%,.,.,.,.
O=C(NC1=NCCS1)c1cccc(N2C(=O)c3ccccc3C2=O)c1,?,23%,i,-40%,6.5µM*,1%
